Test results reported in the supplement of paper PMC6555819.

What was measured:
Test in all cases: PBM binding z-score (relative to random genomic background probes); higher = stronger binding; sequences stand for … in GC…GCGATTGACAGCGTAGAATGAAGG
[1] = system: FXR:RXRa (NR concentration 270 nM, RXRa partner concentration 90 nM)
Method in brief: (§1)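 On custom Agilent 4×180K arrays, double-stranded probes with 34-nt variable regions carried direct-repeat seeds, single-nucleotide variants, half-site ablations or random human genomic background. Ligand-free nuclear receptor dimers were applied for 1 h, and binding was read with antibodies against each partner (one per run). Binding z-scores come from regression-normalized fluorescence, with the random background probes as reference.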

[2] = system: LXRa:RXRa (NR concentration 270 nM, RXRa partner concentration 90 nM)
Method in brief: as §1

[3] = system: LXRa homodimer (NR concentration 270 nM)
Method in brief: as §1

[4] = system: LXRb:RXRa (NR concentration 270 nM, RXRa partner concentration 90 nM)
Method in brief: as §1

[5] = system: LXRb homodimer (NR concentration 270 nM)
Method in brief: as §1

[6] = system: PPARa:RXRa (NR concentration 270 nM, RXRa partner concentration 90 nM)
Method in brief: as §1

[7] = system: PPARg:RXRa (NR concentration 180 nM, RXRa partner concentration 90 nM)
Method in brief: as §1

[8] = system: PPARg:RXRa 270nM:90nM, anti-RXR (NR concentration 270 nM, RXRa partner concentration 90 nM)
Method in brief: as §1

[9] = system: PPARg:RXRa 30nM:10nM, anti-RXR (NR concentration 30 nM, RXRa partner concentration 10 nM)
Method in brief: as §1

[10] = system: PPARg:RXRa 90nM:30nM, anti-RXR (NR concentration 90 nM, RXRa partner concentration 30 nM)
Method in brief: as §1

[11] = system: PPARg:RXRa DBDmut IVT, anti-RXR (DBD mutation: RXRa K156A/R161A, NR concentration 270 nM, RXRa partner concentration 90 nM)
Method in brief: as §1

[12] = system: PPARg:RXRa IVT, anti-PPARg (NR concentration 270 nM, RXRa partner concentration 90 nM)
Method in brief: as §1

[13] = system: PPARg DBDmut:RXRa IVT, anti-PPARg (DBD mutation: PPARg1 K132A/R137A, NR concentration 270 nM, RXRa partner concentration 90 nM)
Method in brief: as §1

[14] = system: PPARg DBDmut IVT, anti-PPARg (DBD mutation: PPARg1 K132A/R137A, NR concentration 270 nM)
Method in brief: as §1

[15] = system: PPARg homodimer (NR concentration 180 nM)
Method in brief: as §1

[16] = system: PXR:RXRa (NR concentration 270 nM, RXRa partner concentration 90 nM)
Method in brief: as §1

[17] = system: PXR homodimer (NR concentration 270 nM)
Method in brief: as §1

[18] = system: RARa:RXR (NR concentration 270 nM, RXRa partner concentration 90 nM)
Method in brief: as §1

[19] = system: RARa homodimer (NR concentration 270 nM)
Method in brief: as §1

[20] = system: RARb:RXRa (NR concentration 270 nM, RXRa partner concentration 90 nM)
Method in brief: as §1

Sequence | PBM binding z-score [1] | PBM binding z-score [2] | PBM binding z-score [3] | PBM binding z-score [4] | PBM binding z-score [5] | PBM binding z-score [6] | PBM binding z-score [7] | PBM binding z-score [8] | PBM binding z-score [9] | PBM binding z-score [10] | PBM binding z-score [11] | PBM binding z-score [12] | PBM binding z-score [13] | PBM binding z-score [14] | PBM binding z-score [15] | PBM binding z-score [16] | PBM binding z-score [17] | PBM binding z-score [18] | PBM binding z-score [19] | PBM binding z-score [20]
CCTACCGGGCCAAGGTCATTGATCAGTCAAAGCA | 3.14 | 3.01 | 1.23 | 2.66 | -0.522 | 3.66 | 1.86 | 2.48 | 0.154 | 1.76 | 0.244 | 1.19 | -0.794 | -1.36 | 1.88 | 3.79 | 1.52 | 4 | 0.296 | 3.42
CATACAGGGTCAGCGAGGCCAGAGTAGGGACGGC | 5.13 | 3.36 | -0.392 | 2.27 | -0.0459 | 5 | 4.21 | 3.65 | 0.828 | 2.12 | 0.932 | 2.99 | 0.657 | 0.403 | 1.75 | 3.02 | 0.862 | 3.03 | 0.389 | 4.24
ATATCAAGGTGATCGTGAGGTCGTTGATACTAAC | 1.97 | 1.33 | 0.367 | 1.31 | 0.595 | 1.82 | 0.923 | 0.763 | 0.0904 | 0.846 | 1.67 | 2.27 | 1.01 | 1.33 | 0.347 | 3.24 | 1.18 | 2.03 | 0.406 | 1.69
AGAACGAGGGCACGCTGAGTTGAGAGCAGAGTAG | 1.03 | 1.06 | -0.514 | 0.188 | -0.934 | 2.12 | 2.05 | 1.81 | 0.0205 | 0.958 | 4.1 | 3.68 | 0.22 | 0.203 | 0.469 | 1.01 | 0.0274 | 1.35 | -0.318 | 2.54
GCGACTGGGGCAAAGCAGGTTACCGTAAGGTTGG | -0.0896 | 0.23 | -0.658 | 0.135 | -1.45 | 1.51 | 0.866 | 1.45 | -0.363 | 0.645 | 4.2 | 3.74 | -0.21 | -0.572 | 0.239 | 0.503 | -0.648 | 1.73 | -1.1 | 0.922
TAGCCTAGGTCAGGGGCCAGTATACCACGCGAAC | 1.76 | 1.34 | -0.415 | 1.88 | -0.376 | 2.61 | 2.83 | 2.96 | 0.91 | 2.43 | 0.374 | 2.32 | 0.429 | 0.131 | 0.542 | 0.506 | -0.579 | 1.42 | -0.0424 | 3.22
AGTCAAAGTCCATCTAGGTAACGTAAGATATGCT | 0.0265 | -0.375 | 0.0157 | -0.0801 | -0.0793 | 0.13 | 0.685 | 0.325 | 0.277 | 0.00564 | 0.353 | 2.15 | 1.24 | 0.675 | -0.173 | -0.246 | 0.131 | 0.0232 | 0.0654 | 1.37
TCAGTCAGGTGAAGGTAACTCAGGTACGCAGTCG | 1.03 | 1.75 | -0.167 | 0.908 | 0.224 | 1.1 | 0.838 | 2.17 | 3.25 | 2.69 | 2.31 | 1.88 | 0.527 | -0.686 | 0.571 | 0.5 | 0.129 | 0.701 | 0.00869 | 1.52
CGGCCAAGGTCAGCAGGTCAGTGAAAGCGACGTG | 5.72 | 3.58 | -0.0772 | 2.9 | -0.899 | 4.86 | 4.33 | 4.32 | 0.918 | 2.85 | 3.06 | 3.74 | -0.746 | -1.2 | 2.33 | 3.48 | 0.241 | 4.37 | 0.145 | 5.34
CGTCCAAGGTCAAGGTAAGTGAAAGAGACTCGAA | 7.13 | 5.23 | 0.112 | 3.72 | 0.343 | 5.58 | 5.26 | 5.51 | 1.81 | 4.01 | 3.13 | 3.85 | 0.749 | 0.108 | 3.18 | 3.52 | 0.541 | 4.27 | 1.1 | 5.3
GCTGCTAGGTCAACTGATGGTCAGCGAAAGCTCG | 4.13 | 3.2 | 0.141 | 2.07 | -0.112 | 3.84 | 2.73 | 3.35 | 0.723 | 2.31 | 4.56 | 4.1 | 0.329 | -0.0247 | 1.64 | 1.7 | -0.425 | 2.98 | 0.244 | 4.37
CATCCAAGGTCAGCAGGTCAGTGAAAGCGACGTG | 6.25 | 4.68 | 1.66 | 3.31 | 0.653 | 4.79 | 4.86 | 4.71 | 1.81 | 3.37 | 3.12 | 4.02 | 0.104 | 0.555 | 4.34 | 3.82 | 1.14 | 5.21 | 2.38 | 5.17
CCTTACGGGTCACGAGGTTAGAGCACGACGAGCG | 6.98 | 4.06 | 0.353 | 3.58 | 0.0179 | 5.8 | 7.39 | 6.87 | 3.49 | 6.11 | 4.55 | 5.59 | 2.76 | 1.38 | 2.96 | 4.32 | -0.124 | 5.72 | 0.978 | 4.6
CGTCCAAGGTCAAGGTCAGTTAAAGAGACTCGAA | 7.98 | 6.08 | 1.79 | 4.95 | 1.26 | 6.11 | 6.45 | 6.18 | 2.97 | 5.03 | 3.64 | 4.64 | 0.996 | 0.327 | 3.84 | 5.2 | 1.12 | 5.74 | 1.83 | 5.81
